Molecules are shown by their SMILES. Screen size: about 69,000 compounds; about 8,600 (12%) showed an effect of 50% or more. Many of the other results were omitted from the sample, so strong results are more common in it than they were.

This assay concerns Plasmodium berghei. The experiment in a line: Screen against P. berghei liver stage (PbLuc), transformed with Luciferase, at 10uM. In kind it is functional, HepG2. Particulars: tested at 10 uM.
In the case of `COCCNC(=O)[C@H]1CN(Cc2cccs2)C[C@H]2OCC[C@@H]12`, the INHIBITION is 43.9%.

On to `Cc1cc(C(=O)N2C[C@@H]3CCCO[C@@H]3[C@H](N3CCOCC3)C2)c(C)[nH]1`, for which the INHIBITION amounted to 4.02%.

Consider `CC(C)(C)c1noc(-c2ccnc(-n3cnc(C(=O)O)c3)c2)n1`, for which the INHIBITION is recorded as -6.73%.

Take `CCc1nc2c(c(N3CCOCC3)n1)CCN(C(=O)N1CCCC1)CC2`: the INHIBITION is reported as -28.4%.

As to `COCCN1CCN(c2ccc(C)nn2)Cc2cccnc21`, the INHIBITION is on record as -2.03%.

Consider `Cc1cc(C)c(S(=O)(=O)Nc2ccccc2CC(F)(F)F)cc1C(=O)O`, for which the INHIBITION is 15.9%.

Turning to `O=C(NCC1CC1)C1CSCN1S(=O)(=O)c1cc(F)cc(F)c1` (stereo not drawn), the INHIBITION is listed as 27.7%.

Take `Cc1nc(C)n(CC2CCCCN2c2ncnc3ccsc23)n1` (stereo not drawn): the INHIBITION is on record as 27.8%.

For the compound `CCc1nc2n(n1)CCCC2NC(=O)Nc1cc(OC)ccc1C` (stereo not drawn), the INHIBITION turned out to be 13.5%.

As to `CC(C)CNC(=O)c1c(-n2cnnn2)sc2c1CCC2`, the INHIBITION came out at 14.2%.

Turning to `CN1CC(=O)N(c2ccsc2)CC12CCN(S(=O)(=O)C1CC1)C2` (stereo not drawn), the INHIBITION turned out to be -6.23%.

Regarding `Cc1cc2nc(SCC(=O)N3CCCC3)n(C)c(=O)c2[nH]1`, the INHIBITION is listed as 19.3%.

On to `Cc1n[nH]cc1CNc1ccc2c(c1)CN(C(=O)OC(C)(C)C)CC2`, for which the INHIBITION was 80.1%.

`O=C(c1ccncc1)N1CCC(Cc2cnc3[nH]ccc3c2)CC1`: the INHIBITION is on record as 33.7%.

For `CC(C)(CO)Nc1c(NCc2ccccn2)c(=O)c1=O`, the INHIBITION amounted to 6.34%.

Consider `COc1ccc(-c2ccccc2CCN)c(OC)c1`, for which the INHIBITION was -2.9%.

With `Cc1cc(C)nc(C2CCN(c3ccncn3)C2)n1` (stereo not drawn), the INHIBITION is reported as 36.9%.

With `Cc1nc(CN2CCC3(CCN(Cc4nccn4C)CC3)C2=O)cs1`, the INHIBITION is -11.2%.

Regarding `CN1CCCc2c1nc1c(c2N)CCCC1`, the INHIBITION is reported as 7.38%.

`Cc1noc(C)c1CN1CC[C@H]2OCC[C@@H](C(=O)N3CCCO3)[C@@H]2C1`: the INHIBITION is given as 34.1%.

As to `Cn1nnc2c1CCN(Cc1ccccn1)C2COCc1ccccc1` (stereo not drawn), the INHIBITION is given as 21.3%.

Consider `Cc1nc2ncccn2c1C(=O)N1CCc2[nH]cnc2C1`, for which the INHIBITION is listed as 22.5%.

Regarding `O=C1[C@@H]2CCN(Cc3ccncc3)C[C@@H]2OCCN1c1ccccc1`, the INHIBITION came out at 55.2%.

For the compound `Cc1nn(C)c(C)c1C1CCCN1Cc1nc2ccccc2n1C` (stereo not drawn), the INHIBITION is reported as -55.4%.

As to `CCn1ccnc1CN1CCCC(CO)(Cc2cccc(OC)c2)C1` (stereo not drawn), the INHIBITION was 23.7%.

For the compound `CN1CCO[C@@H]2CN(C(=O)c3ccc4ncccc4c3)CC[C@@H]2C1`, the INHIBITION is reported as 58.4%.

Consider `Cc1nn(C)c2ncnc(NCC(O)CN3CCCCC3)c12` (stereo not drawn), for which the INHIBITION was determined as 7.3%.

Take `CCn1nc2c(cc1=O)CN(Cc1nc(-c3ccoc3)no1)CC2`: the INHIBITION came out at 42.1%.

Take `Cc1noc(C)c1CN1CCC(c2nc3cc(Cl)ccc3o2)CC1`: the INHIBITION came to 72.3%.

`Cc1cncc(C(=O)N2CCN(c3cnn(C)c(=O)c3)CC2)c1`: the INHIBITION is on record as -5.52%.

Consider `Cc1ccc(S(=O)(=O)N2CC[C@@H]3C[C@H](NC(=O)c4ccncc4)[C@@H]32)cc1`, for which the INHIBITION was 20.4%.

Consider `COC(=O)C1CN(Cc2ccn(-c3ccc(F)cc3)n2)CCO1` (stereo not drawn), for which the INHIBITION was -173%.

Take `CN(CCNS(C)(=O)=O)C(=O)c1ccc(Cl)c(Cl)c1`: the INHIBITION is reported as 66.5%.

`c1cncc(COCc2cncc3c2CCN(Cc2ccoc2)C3)c1`: the INHIBITION came to 54.8%.

In the case of `CC(C)c1nnc2sc(CC3CN(Cc4ccccc4)CCO3)nn12` (stereo not drawn), the INHIBITION is on record as 42.8%.

Regarding `COCCSCC(=O)NC1(c2cccc(Br)c2)CC1`, the INHIBITION is 54.4%.

`CN(C)c1cc(C(=O)N2CCCC2c2cnn(C)c2)ccn1` (stereo not drawn): the INHIBITION is listed as 22.3%.

Regarding `CS(=O)(=O)N1CCC(c2cnc(-c3cn[nH]c3)cn2)CC1`, the INHIBITION is given as 28.9%.

`Cc1cccc2nc(-c3nc4c([nH]3)CCCNC4=O)cn12`: the INHIBITION is reported as -176%.

On to `CN(C)CC1(O)CCCN(C(=O)CCn2cc(Cl)cn2)C1` (stereo not drawn), for which the INHIBITION came to -47%.

As to `COC(=O)Cn1c(=O)[nH]c2cn(-c3cccc(C)c3)c(=O)n21`, the INHIBITION is listed as -9.39%.

Turning to `NCCO[C@H]1C[C@@H](O)C12CCN(C1Cc3ccccc3C1)CC2`, the INHIBITION is reported as 43%.

With `CN(C)C(=O)N1C[C@H]2CC[C@@H](C1)N(C(=O)c1cccc(N(C)C)c1)C2`, the INHIBITION is listed as 26.7%.

In the case of `Cc1ccccc1OCCC(=O)N(C)Cc1c(C)noc1C`, the INHIBITION came to 25.5%.

In the case of `CN(CCCc1ccccc1)C(=O)c1cn2c(n1)CNCC2`, the INHIBITION worked out at 61.9%.

As for `Cc1cc(C(=O)N2C[C@@H]3C(CN(C)CCCn4cccn4)[C@@H]3C2)c(C)o1` (stereo partly drawn), the INHIBITION is on record as 52.6%.

Consider `CN(Cc1ccccn1)C1CC2(CCN(Cc3ccccn3)CC2)C1`, for which the INHIBITION is 47.4%.

As to `COCC(=O)N1CCC2(CC1)CCN(Cc1ccccn1)C2=O`, the INHIBITION is 42.1%.

As to `Cc1nc(N2CCC(CC(=O)N3CCCC3)CC2)c2cnn(C)c2n1`, the INHIBITION amounted to 31.2%.

With `CC(=O)Nn1c(C)cc(CN2CCC(C(=O)N3CCCC3)CC2)c1C`, the INHIBITION worked out at 52.8%.

Turning to `CCCn1ccnc1-c1cccc(NC2CCOC2)c1` (stereo not drawn), the INHIBITION amounted to 33.4%.

For `Cn1ccc(C(=O)NC2CCC23CCN(Cc2ccc(F)cc2)CC3)c1` (stereo not drawn), the INHIBITION was determined as -9.02%.

As to `CCc1nnc2n1CC(CNCc1nnc(C(C)(C)C)o1)CC2` (stereo not drawn), the INHIBITION is listed as 14.9%.
